Our source for the growth values is PubChem BioAssay (NCI).

Test systems include DU-145 prostate; K-562 leukemia; MALME-3M melanoma; MDA-MB-231 breast; RXF 393 renal; SF-268 CNS; SF-295 CNS; SF-539 CNS; UACC-257 melanoma; M14 melanoma; HCT-15 colon; HT29 colon; SNB-75 CNS; SNB-19 CNS; U251 CNS; PC-3 prostate; SK-MEL-5 melanoma; UACC-62 melanoma; LOX IMVI melanoma; SK-MEL-28 melanoma.
What all share (experiment): NCI-60 one-dose screen, 48 h (100 = growth as untreated, 0 = no growth, -100 = all killed)
Holding throughout (details): 10 µM unless noted

About 83,000 compounds went through this panel and 20% of them were active in at least one assay; those are over-represented in the sample as a whole.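 The test compound was applied at a single concentration to cells in 96-well plates for 48 hours, and percent growth was recorded.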 Values without a mark were called inactive. Activity calls are given as the source filed them. How the source made its calls: active means growth percent below 10; inactive means the rest.

As to `O=C(O)c1ccccc1C(=O)c1ccc(I)cc1`, the growth is 109% with DU-145 prostate; 104% in the experiment with K-562 leukemia; 98.3% in the experiment with MALME-3M melanoma; 110% in the experiment on MDA-MB-231 breast; 108% in the experiment with RXF 393 renal; 106% in the experiment on SF-268 CNS. Moreover, the growth in the experiment on SF-295 CNS was 102%; in the experiment on SF-539 CNS, 98.9%; with UACC-257 melanoma, 117%; in the experiment with M14 melanoma it was 98.2%; in the experiment on HCT-15 colon, 100%; in the experiment with HT29 colon, 90%. The growth with SNB-75 CNS was 98.1%; in the experiment with SNB-19 CNS it was 110%; in the experiment on U251 CNS it was 102%; with PC-3 prostate it was 91.2%; with SK-MEL-5 melanoma, 102%; in the experiment on UACC-62 melanoma it was 105%. The results for the growth with LOX IMVI melanoma and with SK-MEL-28 melanoma were 91% and 107%, respectively.

`CN(C)c1ccc(/C=N/n2c(-c3cc(F)c(Cl)cc3Cl)nn(CN3CCOCC3)c2=S)cc1`: the growth in the experiment on DU-145 prostate was 106%; in the experiment on K-562 leukemia, 82.7%; in the experiment with MALME-3M melanoma, 87.6%; in the experiment on MDA-MB-231 breast it was 99.8%; with RXF 393 renal, 110%; in the experiment on SF-268 CNS, 119%. In addition, the growth was 96.1% in the experiment on SF-295 CNS; 97.1% in the experiment on SF-539 CNS; 91.9% with UACC-257 melanoma; 82.6% with M14 melanoma; 103% in the experiment on HCT-15 colon; 110% in the experiment on HT29 colon. Further, the growth in the experiment on SNB-75 CNS was 97.7%; in the experiment with SNB-19 CNS, 99.4%; with U251 CNS, 89%; in the experiment with PC-3 prostate, 103%; in the experiment on SK-MEL-5 melanoma, 92.3%; with UACC-62 melanoma it was 94.8%. Besides, the growth in the experiment with LOX IMVI melanoma was 96.1%; in the experiment with SK-MEL-28 melanoma it was 108%.

Regarding `c1ccc([Se]CCCN2CCN(CCC[Se]c3ccccc3)CC2)cc1`, the growth in the experiment on DU-145 prostate was 109%; with K-562 leukemia, 129%; in the experiment with MALME-3M melanoma, 123%; with MDA-MB-231 breast, 98.8%; in the experiment with RXF 393 renal, 44.6%; with SF-268 CNS, 109%. Besides, the growth in the experiment with SF-295 CNS is -58.4% (active); in the experiment with SF-539 CNS it was 112%; with UACC-257 melanoma, 104%; in the experiment on M14 melanoma it was 90.3%; in the experiment on HCT-15 colon, 90.9%; in the experiment on HT29 colon, 96.3%. Further, the growth in the experiment on SNB-75 CNS was 100%; in the experiment with SNB-19 CNS, 119%; with U251 CNS, 101%; with PC-3 prostate, 102%; with SK-MEL-5 melanoma, 101%; with UACC-62 melanoma, 92.3%. Moreover, the growth was 91.6% in the experiment on LOX IMVI melanoma and 111% in the experiment with SK-MEL-28 melanoma.

With `CCN(CC)CCC(C(=O)O)(c1ccccc1)c1ccccc1`, the growth was 107% in the experiment with DU-145 prostate; 102% with K-562 leukemia; 89.7% in the experiment on MALME-3M melanoma; 99.4% in the experiment with MDA-MB-231 breast; 118% in the experiment on RXF 393 renal; 93.9% with SF-268 CNS. Further, the growth is 97% in the experiment on SF-295 CNS; 93.9% in the experiment on SF-539 CNS; 113% with UACC-257 melanoma; 97% with M14 melanoma; 103% in the experiment with HCT-15 colon; 94.9% in the experiment on HT29 colon. In addition, the growth was 86.8% in the experiment with SNB-75 CNS; 104% with SNB-19 CNS; 109% in the experiment on U251 CNS; 103% in the experiment on PC-3 prostate; 104% in the experiment on SK-MEL-5 melanoma; 97.9% in the experiment with UACC-62 melanoma. Further, the growth with LOX IMVI melanoma is 95.7%; in the experiment on SK-MEL-28 melanoma, 109%.

As to `O=C(NCCNc1nccc(-c2c(-c3cccc(O)c3)nc3sccn23)n1)c1ccc(N2CCOCC2)c(C(F)(F)F)c1`, the growth in the experiment with DU-145 prostate is 94.9%; in the experiment with K-562 leukemia, 63%; with MALME-3M melanoma, -4.27% (active); in the experiment on MDA-MB-231 breast it was 64.9%; with RXF 393 renal, 57.6%; with SF-268 CNS, 79.1%. In addition, the growth in the experiment on SF-295 CNS is 67.5%; with SF-539 CNS, 77.8%; with UACC-257 melanoma, 15.8%; in the experiment with M14 melanoma it was 19.1%; with HCT-15 colon, 80.1%; in the experiment on HT29 colon, 68.6%. The growth is 58% in the experiment on SNB-75 CNS; 107% with SNB-19 CNS; 82% with U251 CNS; 56.6% in the experiment with PC-3 prostate; 40% in the experiment on SK-MEL-5 melanoma; 5.88% (active) in the experiment with UACC-62 melanoma. The figures for the growth with LOX IMVI melanoma and in the experiment on SK-MEL-28 melanoma were 42.2% and 42.8%, respectively.

As to `CN1CCN(C(=O)/C=C/c2ccc([N+](=O)[O-])o2)CC1`, the growth is 92.6% with DU-145 prostate; 86.6% in the experiment with K-562 leukemia; 22.6% with MALME-3M melanoma; 87.8% in the experiment on MDA-MB-231 breast; -14.9% (active) in the experiment with RXF 393 renal; 87.6% with SF-268 CNS. Further, the growth with SF-295 CNS was 134%; with SF-539 CNS, 107%; with UACC-257 melanoma, 1.85% (active); in the experiment on M14 melanoma, 92.4%; in the experiment with HCT-15 colon, 63.8%; in the experiment on HT29 colon it was 81.8%. In addition, the growth was 95.2% in the experiment with SNB-75 CNS; 98% in the experiment with SNB-19 CNS; 90% with U251 CNS; 95.7% in the experiment on PC-3 prostate; 90.1% in the experiment on SK-MEL-5 melanoma; 69.9% in the experiment with UACC-62 melanoma. The growth is 66.7% in the experiment with LOX IMVI melanoma and 35.8% in the experiment with SK-MEL-28 melanoma.

`CS(=O)(=O)Nc1cccc(-c2ccc3ncnc(Nc4ccc(F)c(Cl)c4)c3c2)c1`: the growth was 28.4% with DU-145 prostate; 11.2% in the experiment with K-562 leukemia; 31% in the experiment with MALME-3M melanoma; -2.84% (active) in the experiment with MDA-MB-231 breast; 23.7% in the experiment on RXF 393 renal; 38.9% in the experiment on SF-268 CNS. The growth in the experiment with SF-295 CNS is 3.13% (active); in the experiment with SF-539 CNS, 25.9%; in the experiment on UACC-257 melanoma it was 49.4%; in the experiment on M14 melanoma it was 10.5%; in the experiment with HCT-15 colon it was 1% (active); in the experiment with HT29 colon it was 1.71% (active). The growth with SNB-75 CNS is 32.8%; in the experiment on SNB-19 CNS, 47.4%; with U251 CNS it was 18.2%; in the experiment with PC-3 prostate, 12.3%; with SK-MEL-5 melanoma it was 21.4%; with UACC-62 melanoma, 28.2%. Moreover, the growth is -35.4% (active) in the experiment with LOX IMVI melanoma and 44.9% in the experiment on SK-MEL-28 melanoma.
